# Measurements published in the supplement of paper PMC9588786.
# ± gives the standard deviation of the averaged measurements.
# System: HT-1080
# Assay: relative cell viability with RSL3 co-treatment (fraction of control); higher = stronger protection from RSL3-induced ferroptosis (higher viability)
# Settings: 10 µM
# 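Also: viability read as CCK-8 absorbance at 450 nm in cells co-exposed to the GPX4 inhibitor RSL3, relative to a 0.01% DMSO vehicle control.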
row,SMILES,relative cell viability
1,CC(=O)Nc1nc(C)c(-c2ccc(Cl)c(S(=O)(=O)NCCO)c2)s1,0.603 ± 0.057
2,C#Cc1cccc(Nc2ncnc3cc(OC)c(OCCCCCCC(=O)NO)cc23)c1,0.793 ± 0.046
3,C[C@]1(O)C[C@@H](c2nc(-c3ccc4ccc(-c5ccccc5)nc4c3)c3c(N)nccn32)C1 [Linsitinib (OSI-906)],0.587 ± 0.029
4,O=c1sn(-c2cccc3ccccc23)c(=O)n1Cc1ccccc1 [Tideglusib],0.74 ± 0.035
5,COc1cc2ncnc(Oc3cccc(NC(=O)Nc4cc(C(C)(C)C(F)(F)F)on4)c3)c2cc1OC,0.68 ± 0.17
6,O=c1cc(-c2cccc3c2Sc2ccccc2S3)oc(N2CCOCC2)c1,0.57 ± 0.21
7,"CCCS(=O)(=O)Nc1ccc(F)c(C(=O)c2c[nH]c3ncc(-c4ccc(Cl)cc4)cc23)c1F [Vemurafenib (PLX4032, RG7204)]",0.323 ± 0.091
8,CN(c1ccccc1CNc1nc(Nc2ccc3c(c2)CC(=O)N3)ncc1C(F)(F)F)S(C)(=O)=O,0.723 ± 0.045
9,"CN1CCN(c2ccc3nc(-c4c(N)c5c(F)cccc5[nH]c4=O)[nH]c3c2)CC1 [Dovitinib (TKI-258, CHIR-258)]",0.827 ± 0.1
10,O=C(O)C(Cc1ccccc1[N+](=O)[O-])=NNc1nc(-c2ccc(Cl)c(Cl)c2)cs1 (mixture of isomers),1.27 ± 0.046
11,"C[C@H](Nc1ncnc2nc[nH]c12)c1cc2cccc(Cl)c2c(=O)n1-c1ccccc1 [Duvelisib (IPI-145, INK1197)]",0.717 ± 0.025
12,O=C1NC(=O)C(c2ccccc2[N+](=O)[O-])=C1Nc1ccc(O)c(Cl)c1,0.847 ± 0.031
13,C=CC(=O)N1CCC[C@@H](n2nc(-c3ccc(Oc4ccccc4)cc3)c3c(N)ncnc32)C1,0.933 ± 0.11
14,Cn1sc(=O)n(Cc2ccccc2)c1=O,0.887 ± 0.11
15,CN1CCN(c2cccc(Nc3nc4c(-c5ccc(S(C)(=O)=O)cc5)cccn4n3)c2)CC1,1.21 ± 0.03
16,Cc1ccc(NC(=O)c2cccc(C(C)(C)C#N)c2)cc1Nc1ccc2ncn(C)c(=O)c2c1,0.507 ± 0.047
17,CNC(=O)c1nn(C)c2c1C(C)(C)Cc1cnc(Nc3ccc(N4CCN(C)CC4)cc3)nc1-2,0.723 ± 0.16
18,COc1c(C)c(C(=O)c2ccc(N)c(C(=O)O)c2)n2ccccc12,0.653 ± 0.14
19,C[C@@H](Oc1cc(-c2cnn(C3CCNCC3)c2)cnc1N)c1c(Cl)ccc(F)c1Cl,0.7 ± 0.026
20,Cc1c[nH]c2nc(Nc3ccc(N4CCN(C)CC4)c(F)c3)nc(-c3cccc(CC#N)c3)c12,0.123 ± 0.1

row,SMILES,relative cell viability
1,c1cc(-c2cnn3cc(-c4ccc(OCCN5CCCCC5)cc4)cnc23)ccn1 [Dorsomorphin 2HCl],0.463 ± 0.18
2,"Cc1[nH]c(/C=C2\C(=O)Nc3ccccc32)c(C)c1CCC(=O)O [Orantinib (TSU-68, SU6668)]",0.903 ± 0.057
3,Cc1cc(C)c(/C=C2\C(=O)Nc3ccccc32)[nH]1 [Semaxanib (SU5416)],0.983 ± 0.15
4,c1cncc(CN2CCC(n3ncc4c(N5CCOCC5)nc(-c5ccc6[nH]ccc6c5)nc43)CC2)c1,0.347 ± 0.13
5,CC(C)(C)c1cc(/C=C(\C#N)C(N)=S)cc(C(C)(C)C)c1O [Tyrphostin AG 879],0.69 ± 0.017
6,C=CCc1ccc(O)c(-c2ccc(O)c(CC=C)c2)c1 [Honokiol],0.85 ± 0.04
7,COc1cc2ncc(-c3ccccc3)nc2cc1OC [Tyrphostin AG 1296],0.567 ± 0.11
8,COc1cc2c(Oc3ccc(NC(=O)C4(C(=O)Nc5ccc(F)cc5)CC4)cc3F)ccnc2cc1OCCCN1CCOCC1,0.287 ± 0.064
9,"O=C(c1ccc(F)c(F)c1Nc1ccc(I)cc1F)N1CC(O)([C@@H]2CCCCN2)C1 [Cobimetinib (GDC-0973, RG7420)]",0.797 ± 0.032
10,CNC(=O)c1ccccc1Nc1nc(Nc2ccc(N3CCOCC3)cc2OC)ncc1Cl,0.247 ± 0.07
11,C=CC(=O)Nc1ccc2ncnc(Nc3cccc(Br)c3)c2c1,0.593 ± 0.055
12,C[C@H](Nc1ncnc2[nH]cnc12)c1cc2ccc(F)cc2nc1-c1ccccn1,0.59 ± 0.18
13,CC1(COc2ccc3c(c2)ncn3-c2ccc3cccc(N4CCC(N)CC4)c3n2)COC1,0.683 ± 0.27
14,CN1CCN(CCOc2cc(OC3CCOCC3)c3c(Nc4c(Cl)ccc5c4OCO5)ncnc3c2)CC1 [Saracatinib (AZD0530)],0.727 ± 0.16
15,CCCCOc1c(C(=O)c2c(F)cc(C)cc2F)c[nH]c2nncc1-2,0.903 ± 0.24
16,NCC(=O)Nc1ccc(-n2nc(C(F)(F)F)cc2-c2ccc3c(ccc4ccccc43)c2)cc1,0.06 ± 0.056
17,CCn1c(=O)c(-c2ccc(-c3cncs3)cc2Cl)cc2cnc(Nc3ccc(N4CCN(C)CC4)cc3)nc21,0.833 ± 0.032
18,COc1cc(N2CCC(N(C)C)CC2)ccc1Nc1ncc(Cl)c(Nc2ccccc2P(C)(C)=O)n1,0.36 ± 0.082
19,CCc1cncnc1N1CCN(Cc2nc3ccc(C(F)(F)F)cc3[nH]2)CC1,0.653 ± 0.083
